Here are results for 39 compounds from PubChem BioAssay (Tox21).

Each structure is given as a SMILES string. “And” between values parts separate entries of the source, which are not always exact repeats. Equal values may be shown once. Results filed as inconclusive are left out. Entries that show only a call come without a potency. Where a structure was tested more than once in an assay, its records may differ in their call. The source made the active and inactive calls. Calls follow the shape of the dose curve; as a rule, active = well fitted curve in the direction sought with a large enough effect in the repeat runs; inconclusive = weak or mixed curves; inactive = no such curve, though single readings can be large; an effect the other way counts as inactive or inconclusive.

The first assay in a line: Caspase-3/7 induction in HepG2 cells by small molecules, qHTS assay (AID 1346978). Also: nearly all actives have a fitted effect of over 15% in size. The settings on record: HepG2 caspase-3/7 activation, Caspase-Glo luminescence, 17 h; series mostly up to 92.4 µM; caspase activation: at the top concentration. The procedure, abridged: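 Caspase-3/7 induction was measured by Caspase-Glo 3/7 luminescence (30 min, room temperature) after a 17 hr compound exposure of wild-type HepG2 cells seeded at 2,000 per well and pre-incubated 5 hr.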
`c1ccc2c(c1)[nH]c1ccccc12`: the Potency entry is “inactive”.
On to `Cc1ccc2c(c1)C(=O)OC2=O`, for which the Potency result is “inactive”.
For `CNC[C@H](O)c1ccc(O)c(O)c1`, the Potency entry was “inactive”.
On to `FC(F)(F)C(Cl)Br` (configuration not stated), for which the Potency result was “inactive”.
The same measure, in the same setting: for `COCCOCCOCCO` the value was “inactive”.
Same read-out and setting: for `CCCCCCCC/C=C\CCCCCCCC(=O)O` the value was “inactive”; for `C=CCOC(=O)C(=C)C`, “inactive”; for `C=CN1CCCC1=O`, “inactive”.
On the same count and under the same terms, as for `CC1=CC(C)(C)Nc2ccccc21`, the entry is “inactive”.
Take `CCCCCCCCCCCCCO`: the Potency entry was “inactive”.
On to `CCCN1C=CN(C)C1`, for which the Potency result was “inactive”.
Same read-out and setting: as for `CC1(C)O[C@@H]2C[C@H]3[C@@H]4C[C@H](F)C5=CC(=O)C=C[C@]5(C)[C@@]4(F)[C@@H](O)C[C@]3(C)[C@]2(C(=O)CO)O1`, the entry is “inactive”; as for `c1ccc2ncccc2c1`, “inactive”; as for `CCC(Cc1c(I)cc(I)c(N)c1I)C(=O)O` (configuration not stated), “inactive”.
As for `OCCNCCO`, the Potency entry was “inactive”.
In the case of `C1COCCN1`, the Potency result was “inactive”.
Still for that read-out and setting: as for `NCCS(=O)(=O)O`, the entry is “inactive”.
The same measure, in the same setting: as for `COc1ccc(C(=O)c2ccccc2O)c(O)c1`, the entry is “inactive”; as for `CC(=O)Nc1ccc2c(c1)Cc1cc(NC(C)=O)ccc1-2`, “inactive”.
With `C[C@]12C=CC(=O)C=C1CC[C@H]1[C@@H]3C[C@@H](O)[C@](O)(C(=O)CO)[C@@]3(C)C[C@H](O)[C@@]12F`, the Potency result is “inactive”.
Consider `Cc1ccc(C(C)(C)C)cc1`, for which the Potency entry is “inactive”.
As for `CCC/C=C/C=O`, the Potency entry is “inactive”.
On the same count and under the same terms, as for `C/C=C/C(=O)N(CC)c1ccccc1C`, the entry is “inactive”; as for `Brc1nc2ccccc2s1`, “inactive”.
Same read-out and setting: as for `[Na+]`, the entry is “inactive”; as for `CCO[Si](CCCNC(N)=O)(OCC)OCC`, “inactive”; as for `Cc1cccc(Nc2ccccc2C(=O)O)c1C`, “inactive”.
The same measure, in the same setting: for `NC[C@H](O)c1ccc(O)c(O)c1` the value was “inactive”.
Turning to `O=[Se](O)O`, the Potency entry is “inactive”.
Take `NCCOCCO`: the Potency result is “inactive”.
The same measure, in the same setting: for `C=CC(=O)OCCCC` the value was “inactive”; for `CCCCCCOCCOCCO`, “inactive”.
As for `CC(=O)Oc1c(C)c(C)c2c(c1C)CC[C@@](C)(CCC[C@H](C)CCC[C@H](C)CCCC(C)C)O2`, the Potency entry is “inactive”.
Consider `c1ccc2c(c1)ccc1cc3c(ccc4ccccc43)cc12`, for which the Potency result is “inactive”.
With `Nc1ccc(O)c(N)c1`, the Potency result is “inactive”.
As to `CCCCCCCCCCCCO`, the Potency result is “inactive”.
Regarding `CC(C)[N+](C)(CCOC(=O)C1c2ccccc2Oc2ccccc21)C(C)C`, the Potency result was “inactive”.
The same measure, in the same setting: for `C=CCCCCCCCCCC` the value was “inactive”; for `C[N+](C)(C)CCO`, “inactive”.

Another assay can be described thus: Caspase-3/7 induction in CHO-K1 cells by small molecules, qHTS cell viability counter screen (AID 1346979). Also: nearly all actives have a fitted effect of over 35% in size. Also: potency is read from the fitted curve at half-maximal effect. The settings on record: CellTiter-Fluor fluorescence, 17 h; series mostly up to 92.4 µM; activity change, negative = cytotoxicity: at the top concentration. The procedure, abridged:
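Cytotoxicity counter screen: CellTiter-Fluor added to compound-treated wild-type CHO-K1 cells at 16 h (37C, 5% CO2), fluorescence measured 1 h later; same wells as caspase-3/7 measurement.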
With `c1ccc2c(c1)[nH]c1ccccc12`, the Potency entry is “inactive”.
The same measure, in the same setting: for `Cc1ccc2c(c1)C(=O)OC2=O` the value was “inactive”.
In the case of `CNC[C@H](O)c1ccc(O)c(O)c1`, the activity change, negative = cytotoxicity is 0.265% [at 19 µM] (inactive).
On to `FC(F)(F)C(Cl)Br` (configuration not stated), for which the Potency result is “inactive”.
The same measure, in the same setting: for `COCCOCCOCCO` the value was “inactive”.
On the same count and under the same terms, for `CCCCCCCC/C=C\CCCCCCCC(=O)O` the value was “inactive”.
For `C=CCOC(=O)C(=C)C`, the Potency result was “inactive”.
On the same count and under the same terms, for `C=CN1CCCC1=O` the value was “inactive”.
On to `CC1=CC(C)(C)Nc2ccccc21`, for which the Potency result is “inactive”.
For the compound `CCCCCCCCCCCCCO`, the Potency entry was “inactive”.
`CCCN1C=CN(C)C1`: the Potency entry is “inactive”.
For `CC1(C)O[C@@H]2C[C@H]3[C@@H]4C[C@H](F)C5=CC(=O)C=C[C@]5(C)[C@@]4(F)[C@@H](O)C[C@]3(C)[C@]2(C(=O)CO)O1`, the Potency entry is “inactive”.
Consider `c1ccc2ncccc2c1`, for which the Potency result is “inactive”.
In the case of `CCC(Cc1c(I)cc(I)c(N)c1I)C(=O)O` (configuration not stated), the Potency entry is “inactive”.
The same measure, in the same setting: as for `OCCNCCO`, the entry is “inactive”; as for `C1COCCN1`, “inactive”.
Still for that read-out and setting: as for `NCCS(=O)(=O)O`, the figure is 28.4 µM (active) and inactive.
`COc1ccc(C(=O)c2ccccc2O)c(O)c1`: the “activity change, negative = cytotoxicity” value was -9.72% [at 42.5 µM] (inactive).
Regarding `CC(=O)Nc1ccc2c(c1)Cc1cc(NC(C)=O)ccc1-2`, the Potency result is “inactive”.
Regarding `C[C@]12C=CC(=O)C=C1CC[C@H]1[C@@H]3C[C@@H](O)[C@](O)(C(=O)CO)[C@@]3(C)C[C@H](O)[C@@]12F`, the Potency entry was “inactive”.
Consider `Cc1ccc(C(C)(C)C)cc1`, for which the Potency result is “inactive”.
Same read-out and setting: as for `CCC/C=C/C=O`, the entry is “inactive”.
On the same count and under the same terms, as for `C/C=C/C(=O)N(CC)c1ccccc1C`, the entry is “inactive”; as for `Brc1nc2ccccc2s1`, “inactive”; as for `[Na+]`, “inactive”.
The same measure, in the same setting: for `CCO[Si](CCCNC(N)=O)(OCC)OCC` the value was “inactive”; for `Cc1cccc(Nc2ccccc2C(=O)O)c1C`, “inactive”.
For the compound `NC[C@H](O)c1ccc(O)c(O)c1`, the “activity change, negative = cytotoxicity” value was -0.177% [at 42.5 µM] (inactive).
As for `NCCOCCO`, the Potency result was “inactive”.
In the case of `C=CC(=O)OCCCC`, the Potency entry is “inactive”.
For `CCCCCCOCCOCCO`, the Potency entry is “inactive”.
Same read-out and setting: as for `CC(=O)Oc1c(C)c(C)c2c(c1C)CC[C@@](C)(CCC[C@H](C)CCC[C@H](C)CCCC(C)C)O2`, the entry is “inactive”; as for `c1ccc2c(c1)ccc1cc3c(ccc4ccccc43)cc12`, “inactive”; as for `Nc1ccc(O)c(N)c1`, 60.7 µM (active) and 30.6 µM (active).
On the same count and under the same terms, as for `CCCCCCCCCCCCO`, the entry is “inactive”.
On to `CC(C)[N+](C)(CCOC(=O)C1c2ccccc2Oc2ccccc21)C(C)C`, for which the “activity change, negative = cytotoxicity” value was 1.3% (inactive).
Consider `C=CCCCCCCCCCC`, for which the Potency result was “inactive”.
Regarding `C[N+](C)(C)CCO`, the Potency result was “inactive”.
